Source: PubChem BioAssay (NCI)
About 79,000 compounds went through this panel and 15% of them were active in at least one assay; those are over-represented in the sample as a whole. The source made the active and inactive calls. Rule as the data show it: active = growth inhibition above about 70%; inactive = the rest.

Assays:
[1] = NCI Yeast Anticancer Drug Screen. Data for the wt1 strain (AID 149);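 also: 0% = growth of vehicle-treated wt1 cultures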; conditions: S. cerevisiae wt1 strain (SPY 50644) growth inhibition, hits give high values
In short: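 Vehicle-normalised growth inhibition; strain wt1; compound exposure.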

[2] = NCI Yeast Anticancer Drug Screen. Data for the rad50EPP+ strain (AID 151);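 also: 0% = growth of vehicle-treated control cultures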; conditions: S. cerevisiae rad50 mutant strain, hits give high values
In short: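 One strain with a rad50 alteration (rad50EPP+) was compound-treated, its growth then compared to that of vehicle controls.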

[3] = NCI Yeast Anticancer Drug Screen. Data for the mgt1 strain (AID 153); conditions: S. cerevisiae mgt1 mutant growth inhibition, hits give high values
In short: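 After exposure of the mgt1 yeast mutant to compound, growth was measured and reported as inhibition compared with vehicle controls.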

[4] = NCI Yeast Anticancer Drug Screen. Data for the rad50 strain (AID 155);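 also: 0% = growth of vehicle-only cultures of the same strain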; conditions: S. cerevisiae rad50 strain growth inhibition, hits give high values
In short: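 A DNA repair-deficient yeast mutant serves as the test organism; compound-induced growth inhibition is calculated against vehicle-treated cells.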

[5] = NCI Yeast Anticancer Drug Screen. Data for the mec2-1 strain (AID 157); conditions: S. cerevisiae mec2-1 strain, hits give high values
In short: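 Test agents were screened against the mec2-1 yeast strain, with defined DNA repair or cell cycle alteration. Growth was scored as inhibition against vehicle-only controls.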

[6] = NCI Yeast Anticancer Drug Screen. Data for the rad14 strain (AID 159);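 also: 0% = growth of vehicle-treated control cultures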; conditions: S. cerevisiae rad14 strain growth inhibition, hits give high values
In short: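 Vehicle-treated cultures served as the baseline for growth inhibition of a DNA repair-mutant yeast strain exposed to each compound.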

[7] = NCI Yeast Anticancer Drug Screen. Data for the sgs1 mgt1 strain (AID 161);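 also: 0% = growth of cultures given vehicle only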; conditions: S. cerevisiae sgs1 mgt1 strain, hits give high values
In short: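 Mutant yeast exposed to compound; growth scored against vehicle-only wells.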

[8] = NCI Yeast Anticancer Drug Screen. Data for the CLN2oe strain (AID 163);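 also: 0% = growth of vehicle-only control cultures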; conditions: S. cerevisiae CLN2oe strain, hits give high values
In short: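 Here, growth inhibition in a cell-cycle-altered yeast strain after compound exposure was quantified against vehicle control growth.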

[9] = NCI Yeast Anticancer Drug Screen. Data for the cln2 rad14 strain (AID 165);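 also: 0% = growth equal to vehicle treated cultures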; conditions: S. cerevisiae cln2 rad14 strain, hits give high values
In short: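 Growth of compound-exposed yeast (cln2 rad14 genotype) measured and expressed as inhibition relative to vehicle.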

[10] = NCI Yeast Anticancer Drug Screen. Data for the bub3 strain (AID 167); conditions: S. cerevisiae bub3 mutant strain, hits give high values
In short: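 Inhibition values come from growth of compound-treated mutant yeast normalised to vehicle-treated controls.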

[11] = NCI Yeast Anticancer Drug Screen. Data for the wt2 strain (AID 169);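 also: 0% = growth of vehicle-treated yeast cultures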; conditions: S. cerevisiae wt2 strain growth inhibition, hits give high values
In short: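 Genetically defined yeast strains from a DNA-repair/cell-cycle panel were used. Compound-exposed yeast growth was measured, and the inhibition was calculated relative to vehicle treatment.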

[12] = NCI Yeast Anticancer Drug Screen. Data for the mlh1 strain (AID 171);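 also: 0% = growth of vehicle-treated control cultures of the same strain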; conditions: S. cerevisiae mlh1 strain growth inhibition, hits give high values
In short: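 Here the genetically defined yeast mutant is grown with each compound, and the extent to which its growth falls below that of vehicle-exposed cells is reported.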

[13] = NCI Yeast Anticancer Drug Screen. Data for the sgs1 strain (AID 173);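 also: 0% = growth of vehicle-only control cultures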; conditions: S. cerevisiae sgs1 mutant, hits give high values
In short: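 Relative growth inhibition, referenced to vehicle, was determined in a yeast strain with a defined alteration affecting DNA damage repair or cell cycle control after compound exposure.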

[14] = NCI Yeast Anticancer Drug Screen. Data for the mlh1 rad18 strain (AID 175); conditions: S. cerevisiae mlh1 rad18 strain growth inhibition, hits give high values
In short: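 In this whole-cell yeast screen, a strain with altered DNA damage repair is challenged with compound, and its growth is measured against matched vehicle-treated controls.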

[15] = NCI Yeast Anticancer Drug Screen. Data for the rad18 strain (AID 177); conditions: S. cerevisiae rad18 mutant growth inhibition, hits give high values
In short: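 Screen uses a yeast strain with a defined lesion in DNA damage repair; compound effect is read as loss of growth compared to untreated vehicle cultures.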

[16] = at 5.0 µM (retest, dose inferred, filed as 0.5)
[17] = at 50.0 µM (retest, dose inferred, filed as 5.0)

Measured: growth inhibition

NC(N)=NS(=O)(=O)c1ccc(Nc2c3ccccc3nc3c(C(=O)NCCO)cccc23)cc1
inactive: [1]; at 1.2 µM 1% | [1]; at 3.7 µM 1% | [1]; at 11.0 µM 2% | [1]; at 33.0 µM -1% | [1]; at 100.0 µM 5% | [2]; at 1.2 µM -1% | [2]; at 3.7 µM -5% | [2]; at 11.0 µM -5% | [2]; at 33.0 µM 5% | [2]; at 100.0 µM 37% | [3]; at 1.2 µM -1% | [3]; at 3.7 µM -4% | [3]; at 11.0 µM -3% | [3]; at 33.0 µM 12% | [3]; at 100.0 µM 38% | [4]; at 1.2 µM 0% | [4]; at 3.7 µM 0% | [4]; [16] -11% | [4]; at 11.0 µM 3% | [4]; at 33.0 µM 16% | [4]; at 50.0 µM 69.4% | [5]; at 1.2 µM -3% | [5]; at 3.7 µM 0% | [5]; [16] -4% | [5]; at 11.0 µM -2% | [5]; at 33.0 µM 1% | [5]; [17] -2% | [5]; at 50.0 µM -21.9% | [5]; at 100.0 µM 33% | [6]; at 1.2 µM 0% | [6]; at 3.7 µM -1% | [6]; at 11.0 µM -2% | [6]; at 33.0 µM 2% | [6]; at 100.0 µM 17% | [7]; [16] 2% | [7]; [17] 20% | [7]; at 50.0 µM 20.4% | [8]; at 1.2 µM 2% | [8]; at 3.7 µM 0% | [8]; at 11.0 µM 4% | [8]; at 33.0 µM -6% | [8]; at 100.0 µM 11% | [9]; [16] 16% | [9]; [17] 17% | [9]; at 50.0 µM -5.1% | [10]; at 1.2 µM -4% | [10]; at 3.7 µM -1% | [10]; [16] -12% | [10]; at 11.0 µM -4% | [10]; at 33.0 µM -4% | [10]; [17] 33% | [10]; at 50.0 µM -1.35% | [10]; at 100.0 µM 7% | [11]; at 1.2 µM 0% | [11]; at 3.7 µM 0% | [11]; at 11.0 µM 1% | [11]; at 33.0 µM 0% | [11]; at 100.0 µM 20% | [12]; at 1.2 µM -2% | [12]; at 3.7 µM 0% | [12]; at 11.0 µM 1% | [12]; at 33.0 µM 1% | [12]; at 100.0 µM 48% | [13]; at 1.2 µM -1% | [13]; at 3.7 µM 0% | [13]; at 11.0 µM 0% | [13]; at 33.0 µM 5% | [13]; at 100.0 µM 43% | [14]; [16] -1% | [14]; [17] 40% | [14]; at 50.0 µM 46% | [15]; at 1.2 µM -1% | [15]; at 3.7 µM 0% | [15]; at 11.0 µM 9% | [15]; at 33.0 µM 7%
active: [4]; [17] 73% | [4]; at 100.0 µM 73% | [15]; at 100.0 µM 77%

CCOC(=O)/C(=C\c1ccc(C#N)cc1)C(C)=O
inactive: [1]; at 1.2 µM -15% | [1]; at 3.7 µM 6% | [1]; at 11.0 µM 9% | [3]; at 1.2 µM -23% | [3]; at 3.7 µM -4% | [3]; at 11.0 µM 38% | [4]; at 1.2 µM -9% | [4]; at 3.7 µM 7% | [4]; [16] 36% | [4]; at 11.0 µM 31% | [5]; at 1.2 µM -36% | [5]; at 3.7 µM -27% | [5]; [16] -11% | [5]; at 11.0 µM 13% | [6]; at 1.2 µM -4% | [6]; at 3.7 µM 1% | [6]; at 11.0 µM 15% | [7]; [16] 25% | [9]; [16] 13% | [9]; at 50.0 µM 38.2% | [10]; at 1.2 µM 1% | [10]; at 3.7 µM 3% | [10]; [16] 29% | [10]; at 11.0 µM 58% | [11]; at 1.2 µM -37% | [11]; at 3.7 µM -18% | [11]; at 11.0 µM 18% | [12]; at 1.2 µM 0% | [12]; at 3.7 µM 26% | [12]; at 11.0 µM 69% | [13]; at 1.2 µM -18% | [13]; at 3.7 µM -6% | [13]; at 11.0 µM 25% | [14]; [16] -9% | [15]; at 1.2 µM -30% | [15]; at 3.7 µM 7% | [15]; at 11.0 µM 23%
active: [1]; at 33.0 µM 84% | [1]; at 100.0 µM 98% | [3]; at 33.0 µM 95% | [3]; at 100.0 µM 99% | [4]; at 33.0 µM 91% | [4]; [17] 94% | [4]; at 50.0 µM 88.8% | [4]; at 100.0 µM 99% | [5]; at 33.0 µM 92% | [5]; [17] 98% | [5]; at 50.0 µM 81.3% | [5]; at 100.0 µM 98% | [6]; at 33.0 µM 95% | [6]; at 100.0 µM 99% | [7]; [17] 94% | [7]; at 50.0 µM 92% | [9]; [17] 94% | [10]; at 33.0 µM 98% | [10]; [17] 99% | [10]; at 50.0 µM 81.2% | [10]; at 100.0 µM 99% | [11]; at 33.0 µM 93% | [11]; at 100.0 µM 99% | [12]; at 33.0 µM 98% | [12]; at 100.0 µM 98% | [13]; at 33.0 µM 93% | [13]; at 100.0 µM 98% | [14]; [17] 97% | [14]; at 50.0 µM 90% | [15]; at 33.0 µM 88% | [15]; at 100.0 µM 98%

CCn1c(O)c(C=Nc2ccccc2)s/c1=N/Nc1nc(-c2ccccc2)cs1
inactive: [1]; at 1.2 µM -87% | [1]; at 3.7 µM -1% | [1]; at 11.0 µM 0% | [1]; at 33.0 µM 0% | [1]; at 100.0 µM -3% | [2]; at 1.2 µM 7% | [2]; at 3.7 µM 19% | [2]; at 11.0 µM 32% | [2]; at 33.0 µM 54% | [3]; at 1.2 µM 0% | [3]; at 3.7 µM 10% | [3]; at 11.0 µM 18% | [3]; at 33.0 µM 21% | [3]; at 100.0 µM 24% | [4]; at 1.2 µM -2% | [4]; at 3.7 µM 6% | [4]; [16] -12% | [4]; at 11.0 µM 14% | [4]; at 33.0 µM 15% | [4]; [17] 12% | [4]; at 50.0 µM 41.7% | [4]; at 100.0 µM 11% | [5]; at 1.2 µM -6% | [5]; at 3.7 µM -1% | [5]; [16] -25% | [5]; at 11.0 µM -1% | [5]; at 33.0 µM -1% | [5]; [17] 11% | [5]; at 50.0 µM 23.8% | [5]; at 100.0 µM 2% | [6]; at 1.2 µM 0% | [6]; at 3.7 µM 6% | [6]; at 11.0 µM 9% | [6]; at 33.0 µM 7% | [6]; at 100.0 µM 1% | [7]; [16] -7% | [7]; [17] 27% | [7]; at 50.0 µM 43.5% | [8]; at 1.2 µM -6% | [8]; at 3.7 µM -11% | [8]; at 11.0 µM -7% | [8]; at 33.0 µM -9% | [8]; at 100.0 µM 17% | [9]; [16] -1% | [9]; [17] 15% | [9]; at 50.0 µM 25.3% | [10]; at 1.2 µM -5% | [10]; at 3.7 µM -3% | [10]; [16] -14% | [10]; at 11.0 µM -4% | [10]; at 33.0 µM 12% | [10]; at 100.0 µM 50% | [11]; at 1.2 µM -3% | [11]; at 3.7 µM -2% | [11]; at 11.0 µM -1% | [11]; at 33.0 µM 2% | [11]; at 100.0 µM 11% | [12]; at 1.2 µM -2% | [12]; at 3.7 µM 3% | [12]; at 11.0 µM 3% | [12]; at 33.0 µM 4% | [12]; at 100.0 µM 12% | [13]; at 1.2 µM -10% | [13]; at 3.7 µM 7% | [13]; at 11.0 µM 13% | [13]; at 33.0 µM 22% | [13]; at 100.0 µM 36% | [14]; [16] -10% | [14]; [17] 25% | [14]; at 50.0 µM 61.8% | [15]; at 1.2 µM -3% | [15]; at 3.7 µM -3% | [15]; at 11.0 µM -5% | [15]; at 33.0 µM 9% | [15]; at 100.0 µM -12%
active: [2]; at 100.0 µM 74% | [10]; [17] 74% | [10]; at 50.0 µM 75.5%
